# Measurements taken from article PMC7862700, “An all-to-all approach to the identification of sequence-specific readers for epigenetic DNA modifications on cytosine”.
# Key:
# Assay in all cases: DAPPL (digital affinity profiling via proximity ligation, sequencing); 10 mM Tris-HCl pH 7.5, 50 mM NaCl, 1 mM DTT, 4% glycerol, room temperature, 30 min; GST-TFs on glutathione beads, 16-mer random dsDNA library, 0.1% formaldehyde crosslink after washing; high values mean tight binding
# Conditions in all cases: protein: recombinant; tags: N-terminal GST; dsDNA, one strand shown
# ERF = molecular target: T1, ERF (Homo sapiens, UniProt P50548 1-548)
# T1 sequence: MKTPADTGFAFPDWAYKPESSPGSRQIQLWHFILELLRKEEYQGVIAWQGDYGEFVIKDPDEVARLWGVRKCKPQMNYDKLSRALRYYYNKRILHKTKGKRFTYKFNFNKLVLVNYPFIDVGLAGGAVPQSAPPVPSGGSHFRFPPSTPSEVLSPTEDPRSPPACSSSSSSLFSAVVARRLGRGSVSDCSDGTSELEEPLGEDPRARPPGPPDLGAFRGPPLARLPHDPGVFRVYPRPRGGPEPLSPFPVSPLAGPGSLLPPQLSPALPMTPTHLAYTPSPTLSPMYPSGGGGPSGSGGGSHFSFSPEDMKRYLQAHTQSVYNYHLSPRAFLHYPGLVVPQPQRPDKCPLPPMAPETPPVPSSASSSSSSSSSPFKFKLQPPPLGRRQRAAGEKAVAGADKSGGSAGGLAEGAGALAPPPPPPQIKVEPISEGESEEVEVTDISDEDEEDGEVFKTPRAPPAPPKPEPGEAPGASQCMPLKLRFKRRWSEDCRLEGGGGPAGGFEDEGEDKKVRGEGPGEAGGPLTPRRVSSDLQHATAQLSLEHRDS
# Outline: (§1)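 Sequencing on an Illumina NextSeq500 followed washing, crosslinking with 0.1% formaldehyde, proximity ligation (BsaI/T4 ligase, 1 h, 37 °C) and PCR amplification of pools that had been incubated for 30 min at room temperature with 200 nmole of a random double-stranded 16-mer DNA library in Tris/NaCl/DTT/glycerol buffer. Each pool held DNA-barcoded human transcription factors, expressed in yeast as GST fusions and captured on glutathione beads, plus a tag-only sample. Binding signal is a hexamer's read frequency for a factor divided by its frequency in the tag-only sample.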
# ETV3L = molecular target: T2, ETV3L (Homo sapiens, UniProt Q6ZN32 1-361)
# T2 sequence: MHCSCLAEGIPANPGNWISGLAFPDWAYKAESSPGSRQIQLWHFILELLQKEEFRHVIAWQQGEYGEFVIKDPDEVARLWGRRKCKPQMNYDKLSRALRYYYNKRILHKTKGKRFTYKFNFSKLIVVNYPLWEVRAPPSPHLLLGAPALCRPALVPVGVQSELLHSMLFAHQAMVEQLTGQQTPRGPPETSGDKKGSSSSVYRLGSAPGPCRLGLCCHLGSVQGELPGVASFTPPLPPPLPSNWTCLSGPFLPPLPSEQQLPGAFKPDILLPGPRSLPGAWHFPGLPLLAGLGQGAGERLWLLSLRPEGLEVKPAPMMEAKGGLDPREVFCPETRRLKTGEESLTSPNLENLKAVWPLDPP
# Outline: as §1
# ETS2 = molecular target: T3, ETS2 (Homo sapiens, UniProt P15036 1-469)
# T3 sequence: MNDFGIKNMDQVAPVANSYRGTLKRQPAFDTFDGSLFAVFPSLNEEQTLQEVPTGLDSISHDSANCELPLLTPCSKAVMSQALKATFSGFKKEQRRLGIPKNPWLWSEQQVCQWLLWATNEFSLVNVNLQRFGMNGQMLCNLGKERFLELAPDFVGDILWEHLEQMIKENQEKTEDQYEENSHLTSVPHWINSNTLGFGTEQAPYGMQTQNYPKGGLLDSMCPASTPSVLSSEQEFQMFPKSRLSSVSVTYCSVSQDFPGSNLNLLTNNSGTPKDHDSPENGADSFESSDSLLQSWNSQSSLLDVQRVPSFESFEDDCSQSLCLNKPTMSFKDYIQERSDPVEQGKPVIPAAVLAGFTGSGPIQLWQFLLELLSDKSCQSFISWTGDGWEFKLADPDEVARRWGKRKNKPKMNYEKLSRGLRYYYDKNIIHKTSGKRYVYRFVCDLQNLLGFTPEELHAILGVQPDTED
# Outline: as §1
# SPDEF = molecular target: T4, SPDEF (Homo sapiens, UniProt O95238 1-335)
# T4 sequence: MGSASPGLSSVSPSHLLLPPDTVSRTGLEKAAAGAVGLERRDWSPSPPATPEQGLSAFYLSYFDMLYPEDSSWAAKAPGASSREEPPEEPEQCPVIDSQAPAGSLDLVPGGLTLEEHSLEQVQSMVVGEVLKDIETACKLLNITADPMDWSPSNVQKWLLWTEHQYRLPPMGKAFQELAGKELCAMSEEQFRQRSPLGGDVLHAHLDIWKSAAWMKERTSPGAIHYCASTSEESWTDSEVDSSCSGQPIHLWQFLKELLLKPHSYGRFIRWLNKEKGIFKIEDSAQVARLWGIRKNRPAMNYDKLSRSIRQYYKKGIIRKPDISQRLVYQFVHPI
# Outline: as §1
# ETV7 = molecular target: T5, ETV7 (Homo sapiens, UniProt Q9Y603 1-341)
# T5 sequence: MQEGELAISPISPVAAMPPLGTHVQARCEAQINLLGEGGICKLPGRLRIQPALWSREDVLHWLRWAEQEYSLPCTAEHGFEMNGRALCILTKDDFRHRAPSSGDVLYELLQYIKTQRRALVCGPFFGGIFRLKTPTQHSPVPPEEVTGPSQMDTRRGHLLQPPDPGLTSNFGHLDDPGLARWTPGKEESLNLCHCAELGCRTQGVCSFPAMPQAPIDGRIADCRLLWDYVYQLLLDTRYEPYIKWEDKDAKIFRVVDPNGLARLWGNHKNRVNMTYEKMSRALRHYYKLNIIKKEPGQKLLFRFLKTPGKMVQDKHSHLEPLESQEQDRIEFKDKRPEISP
# Outline: as §1
# ELF5 = molecular target: T6, ELF5 (Homo sapiens, UniProt Q9UKW6-2 1-255)
# T6 sequence: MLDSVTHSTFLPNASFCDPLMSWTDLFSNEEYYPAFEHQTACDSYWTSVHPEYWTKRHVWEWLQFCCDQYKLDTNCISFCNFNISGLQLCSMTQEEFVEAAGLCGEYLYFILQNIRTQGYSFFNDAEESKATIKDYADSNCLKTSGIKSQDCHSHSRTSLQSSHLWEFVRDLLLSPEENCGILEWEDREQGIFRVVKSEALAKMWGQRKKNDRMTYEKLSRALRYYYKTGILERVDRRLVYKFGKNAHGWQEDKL
# Outline: as §1
# ETV3 = molecular target: T7, ETV3 (Homo sapiens, UniProt P41162-2 1-143)
# T7 sequence: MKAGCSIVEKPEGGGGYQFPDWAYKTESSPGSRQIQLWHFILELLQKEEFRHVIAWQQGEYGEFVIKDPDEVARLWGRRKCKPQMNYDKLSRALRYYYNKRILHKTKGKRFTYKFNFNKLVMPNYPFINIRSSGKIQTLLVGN
# Outline: as §1
# ETV6 = ETV6 (Homo sapiens, UniProt P41212 1-452)
# Chain of ETV6 (P41212 whole entry): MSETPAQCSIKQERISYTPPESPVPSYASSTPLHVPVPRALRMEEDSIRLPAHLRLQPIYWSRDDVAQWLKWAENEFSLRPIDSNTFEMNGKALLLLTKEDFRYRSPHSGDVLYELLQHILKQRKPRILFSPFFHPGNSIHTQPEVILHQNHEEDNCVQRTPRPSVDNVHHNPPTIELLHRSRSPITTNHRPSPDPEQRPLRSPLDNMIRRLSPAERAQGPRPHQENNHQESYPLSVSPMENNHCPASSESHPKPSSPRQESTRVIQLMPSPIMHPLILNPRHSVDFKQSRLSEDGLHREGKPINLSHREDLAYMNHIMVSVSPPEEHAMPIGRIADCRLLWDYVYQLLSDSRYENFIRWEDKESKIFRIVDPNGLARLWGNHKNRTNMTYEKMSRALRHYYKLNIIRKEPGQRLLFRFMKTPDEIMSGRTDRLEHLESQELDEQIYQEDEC
# Outline: as §1
Sequence,binding signal (ERF),binding signal (ETV3L),binding signal (ETS2),binding signal (SPDEF),binding signal (ETV7),binding signal (ELF5),binding signal (ETV3),binding signal (ETV6)
ATTCCA,"1.14 fold enrichment (6-mer frequency, TF over GST control)","1.31 fold enrichment (6-mer frequency, TF over GST control)","1.15 fold enrichment (6-mer frequency, TF over GST control)","1.11 fold enrichment (6-mer frequency, TF over GST control)","1.1 fold enrichment (6-mer frequency, TF over GST control)","1.15 fold enrichment (6-mer frequency, TF over GST control)","1.15 fold enrichment (6-mer frequency, TF over GST control)","1.19 fold enrichment (6-mer frequency, TF over GST control)"
CCCATC,"1.25 fold enrichment (6-mer frequency, TF over GST control)","1.15 fold enrichment (6-mer frequency, TF over GST control)","1.22 fold enrichment (6-mer frequency, TF over GST control)","1.07 fold enrichment (6-mer frequency, TF over GST control)","1.08 fold enrichment (6-mer frequency, TF over GST control)","1.21 fold enrichment (6-mer frequency, TF over GST control)","1.14 fold enrichment (6-mer frequency, TF over GST control)","1.1 fold enrichment (6-mer frequency, TF over GST control)"
TTACGA,"1.06 fold enrichment (6-mer frequency, TF over GST control)","1.18 fold enrichment (6-mer frequency, TF over GST control)","1.14 fold enrichment (6-mer frequency, TF over GST control)","1.1 fold enrichment (6-mer frequency, TF over GST control)","1.1 fold enrichment (6-mer frequency, TF over GST control)","1.08 fold enrichment (6-mer frequency, TF over GST control)","1.1 fold enrichment (6-mer frequency, TF over GST control)","1.21 fold enrichment (6-mer frequency, TF over GST control)"
TTCCCT,"1.58 fold enrichment (6-mer frequency, TF over GST control)","1.69 fold enrichment (6-mer frequency, TF over GST control)","1.75 fold enrichment (6-mer frequency, TF over GST control)","1.47 fold enrichment (6-mer frequency, TF over GST control)","1.55 fold enrichment (6-mer frequency, TF over GST control)","2.49 fold enrichment (6-mer frequency, TF over GST control)","1.75 fold enrichment (6-mer frequency, TF over GST control)","1.66 fold enrichment (6-mer frequency, TF over GST control)"
GATGCG,"1.17 fold enrichment (6-mer frequency, TF over GST control)","1.25 fold enrichment (6-mer frequency, TF over GST control)","1.2 fold enrichment (6-mer frequency, TF over GST control)","1.25 fold enrichment (6-mer frequency, TF over GST control)","1.22 fold enrichment (6-mer frequency, TF over GST control)","1.1 fold enrichment (6-mer frequency, TF over GST control)","1.23 fold enrichment (6-mer frequency, TF over GST control)","1.12 fold enrichment (6-mer frequency, TF over GST control)"
ACACCC,"1.17 fold enrichment (6-mer frequency, TF over GST control)","1.18 fold enrichment (6-mer frequency, TF over GST control)","1.09 fold enrichment (6-mer frequency, TF over GST control)","1.21 fold enrichment (6-mer frequency, TF over GST control)","1.09 fold enrichment (6-mer frequency, TF over GST control)","1.12 fold enrichment (6-mer frequency, TF over GST control)","1.14 fold enrichment (6-mer frequency, TF over GST control)","1.01 fold enrichment (6-mer frequency, TF over GST control)"
AAGCAG,"1 fold enrichment (6-mer frequency, TF over GST control)","1.04 fold enrichment (6-mer frequency, TF over GST control)","1.14 fold enrichment (6-mer frequency, TF over GST control)","1.13 fold enrichment (6-mer frequency, TF over GST control)","1.14 fold enrichment (6-mer frequency, TF over GST control)","1.19 fold enrichment (6-mer frequency, TF over GST control)","1.1 fold enrichment (6-mer frequency, TF over GST control)","1.11 fold enrichment (6-mer frequency, TF over GST control)"
TCCGGA,"2.04 fold enrichment (6-mer frequency, TF over GST control)","2.42 fold enrichment (6-mer frequency, TF over GST control)","2.66 fold enrichment (6-mer frequency, TF over GST control)","3.16 fold enrichment (6-mer frequency, TF over GST control)","2.24 fold enrichment (6-mer frequency, TF over GST control)","3.19 fold enrichment (6-mer frequency, TF over GST control)","2.84 fold enrichment (6-mer frequency, TF over GST control)","2.7 fold enrichment (6-mer frequency, TF over GST control)"
